# Shown are actives, neighbours in structure and some others; about 3.6% of the full set was active somewhere.
# CF NFkB block: blocks PAF-induced NF-kB reporter in cystic fibrosis cells; KKLEB NF-kB-GFP reporter, GFP fluorescence overnight; inhibition, % at 5 µM; 0.86% of 360,000 active; AID 588850;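 active means at least 50% inhibition at 5 µM, scaled per plate between neutral and stimulator controls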;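 further: PAF is a Pseudomonas aeruginosa culture filtrate used as stimulus; plate controls were PAF-stimulated DMSO wells for no effect and unstimulated DMSO wells for full effect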
# LGR2 inh: inhibitors of bursicon-induced Drosophila LGR2 receptor cAMP signaling | HEK293 LGR2, CRE-luciferase, bursicon-stimulated, 4 h | inhibition, % at 9.99 µM | 0.35% of 380,000 active | AID 720647;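 active means drop in luminescence signal, shown as inhibition above about 50% in the replicate tests, limit read from the data, passing the limit was not always enough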;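 further: agonist challenge used bursicon conditioned medium at about half maximal strength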
# Mdm2-MdmX inh: disrupts the human Mdm2-MdmX interaction. inhibition, % at 8 µM. SaOS-2 split-luciferase Mdm2/MdmX complementation, luminescence. 3% of 330,000 active. O15151+Q00987;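 active means inhibition of at least 50% at 8 µM in the primary screen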
# Target sequence (O15151 whole entry, looked up): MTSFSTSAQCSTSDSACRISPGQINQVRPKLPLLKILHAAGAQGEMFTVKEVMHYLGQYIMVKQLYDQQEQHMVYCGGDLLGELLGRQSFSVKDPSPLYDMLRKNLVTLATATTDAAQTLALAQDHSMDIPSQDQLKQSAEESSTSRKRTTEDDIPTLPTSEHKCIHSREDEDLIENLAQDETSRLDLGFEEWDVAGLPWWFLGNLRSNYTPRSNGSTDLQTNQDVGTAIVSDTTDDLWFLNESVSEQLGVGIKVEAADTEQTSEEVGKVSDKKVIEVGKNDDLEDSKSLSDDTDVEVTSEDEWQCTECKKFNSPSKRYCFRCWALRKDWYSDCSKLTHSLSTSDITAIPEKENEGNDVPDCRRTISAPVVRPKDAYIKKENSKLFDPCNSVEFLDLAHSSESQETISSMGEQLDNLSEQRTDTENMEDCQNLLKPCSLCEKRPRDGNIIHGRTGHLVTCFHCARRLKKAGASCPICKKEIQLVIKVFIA
# Target sequence (Q00987 whole entry, looked up): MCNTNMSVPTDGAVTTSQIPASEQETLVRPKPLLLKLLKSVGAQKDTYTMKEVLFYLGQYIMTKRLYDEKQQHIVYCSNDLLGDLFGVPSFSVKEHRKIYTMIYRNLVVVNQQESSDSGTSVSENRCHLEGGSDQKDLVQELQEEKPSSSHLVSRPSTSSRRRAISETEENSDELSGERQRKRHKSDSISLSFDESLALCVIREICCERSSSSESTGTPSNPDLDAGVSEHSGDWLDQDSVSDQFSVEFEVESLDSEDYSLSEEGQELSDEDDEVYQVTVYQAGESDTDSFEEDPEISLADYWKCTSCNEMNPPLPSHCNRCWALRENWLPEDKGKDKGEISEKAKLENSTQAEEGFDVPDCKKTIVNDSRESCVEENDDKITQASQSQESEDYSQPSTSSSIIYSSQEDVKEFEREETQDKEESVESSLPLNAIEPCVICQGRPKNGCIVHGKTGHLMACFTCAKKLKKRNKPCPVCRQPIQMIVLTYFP
# Peg3 prom inh-1: Peg3 promoter activity inhibition; inhibition, % at 20 µM; AID 588405; HeLa PEG-Prom luciferase reporter, luminescence, overnight; 1.7% of 360,000 active;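 active means inhibition of at least 50% at 20 µM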
# KKLEB tox: CF airway cell cytotoxicity counter-screen. KKLEB CF airway cells viability, ATPlite luminescence, overnight; stronger effect = lower value; cells stimulated with P. aeruginosa culture filtrate. activity change (cytotoxicity), % at 5 µM. 0.36% of 360,000 active. AID 602141;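 active means corrected activity change at or below -50% at 5 µM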
# HSP90 inh: inhibitors of HSP90 luciferase refolding in rabbit reticulocyte lysate | inhibition, % at 5.6 µM | AID 1789 | 0.91% of 290,000 active | luciferase refolding luminescence, 3 h;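 active means inhibition above the screen-wide mean plus 3 SD, computed separately per campaign, cut at about 16% in these data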;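 further: 0% = DMSO wells and 100% = 60 µM geldanamycin wells; inhibitors lower the luminescence because luciferase stays unfolded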
# Mdm2 MdmX conf: confirmation of human Mdm2/MdmX interaction inhibitors. shares compounds with Mdm2-MdmX inh. Mdm2-MdmX binding, luminescent assay. inhibition, % at 8 µM. 55% of 10,000 active; in the data active means inhibition above about 40%
# FLuc counter: inhibits full-length luciferase, flagging false Mdm2/MdmX hits; AID 504607; shares compounds with Mdm2-MdmX inh; 77% of 6,200 active; inhibition, % at 8 µM; SaOS-2 full-length luciferase counterscreen, luminescence;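 active means mean inhibition at 8 µM reaching about 37%, which flags the compound as non-specific, limit read from the data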;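 further: p53-null SaOS-2 cells with luciferase driven by a doxycycline-inducible promoter; compound on cells about two nights before reading with doxycycline added after day one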
# Peg3 prom inh-2: Peg3 promoter inhibition confirmation | inhibition, % at 20 µM | HeLa PEG-Prom luciferase reporter, luminescence, overnight | shares compounds with Peg3 prom inh-1 | 84% of 1,300 active | AID 602417;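 active means at 20 µM dose, 40% or more inhibition averaged across four replicates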
# * = called active by the depositor; . = no result given; ! = not active in a repeat.
SMILES,CF NFkB block,LGR2 inh,Mdm2-MdmX inh,Peg3 prom inh-1,KKLEB tox,HSP90 inh,Mdm2 MdmX conf,FLuc counter,Peg3 prom inh-2
COC(=O)C[C@@H]1CC[C@@H]2[C@H](COc3ccc(NC(=O)c4ccc(OC)cc4)cc3C(=O)N2C)O1,.,8.1,.,.,.,.,.,.,.
O=C(CNc1ccccc1)N/N=C/c1c(O)ccc2ccccc12,3.4,20.2,83.6*,63.6*,-9.3,-4.8,79.2*,26.6,68.0*
Cc1ccc(C(=O)c2no[n+]([O-])c2C(=O)c2ccc(C)cc2)cc1,99.5*,-13.8,50.7*,107.3*,-76.2*,2.3,8.8,.,99.8*
CCCCn1c(NC(=O)c2ccco2)c(S(=O)(=O)c2ccc(C)cc2)c2nc3ccccc3nc21,2.7,1.2,.,28.9,11.5,7.1,.,.,.
Cc1cc(C)c2ccc(N)nc2c1O,-28.1,.,82.9*,69.8*,-3.1,-2.2,74.7*,41.4*,58.1*
O=C(C[C@@H]1C[C@H]2c3cc(NC(=O)NC4CCCC4)ccc3O[C@H]2[C@H](CO)O1)NCc1ccc(Oc2ccccc2)cc1,.,-1.8,.,.,.,.,.,.,.
Cc1cc(C)c2sc(N(CCCN(C)C)C(=O)c3ccc(S(=O)(=O)N(C)Cc4ccccc4)cc3)nc2c1,7.9,12.4,92.9*,97.1*,-10.6,.,48.5*,69.3*,98.3*
C/C=C/c1cnc2c(c1)C(=O)N([C@@H](C)CO)C[C@@H](C)[C@H](CN(C)S(=O)(=O)c1cccs1)O2,.,-18.6,.,.,.,.,.,.,.
Cc1nn(-c2ccccc2Cl)c(Cl)c1/C=N/Nc1nc2ccccc2s1,-8.7,72.0*,87.4*,72.4*,1.4,5.2,95.8*,56.2*,75.3*
CO[C@H]1CN(C)C(=O)c2ccc(NC(=O)Cc3ccccc3)cc2OC[C@@H](C)N(C)C[C@@H]1C,.,-9.0,.,.,.,.,.,.,.
Cc1noc(C)c1S(=O)(=O)Nc1ccc2c(c1)C(=O)N([C@@H](C)CO)C[C@@H](C)[C@H](CN(C)S(=O)(=O)c1cccs1)O2,.,-1.7,.,.,.,.,.,.,.
CN1CCC(NC(=O)c2cc(-c3cccc(Br)c3)nc3ccccc23)CC1,-11.1,-1.8,66.0*,105.3*,-3.8,4.4,38.0,64.5*,78.9*
O=C(CNc1ccc(F)cc1Cl)Nc1cccc(S(=O)(=O)N2CCCCC2)c1,7.6,11.2,6.2,-15.7,8.0,.,.,.,.
COc1ccccc1N1C(=O)C2C3C=CC(C3)C2(C)C1=O (stereo unspecified),-3.4,.,7.1,-2.8,3.3,1.8,.,.,.
COc1cccc(CNC(=O)c2cc3c(c(-c4cccc(-c5ccncc5)c4)n2)[C@H](CCO)N([S@@](=O)C(C)(C)C)C3)c1,.,13.0,.,.,.,.,.,.,.
CCOC(=O)c1c(NC(=O)COC(=O)c2ccc(C)s2)sc2c1CC(C)(C)NC2(C)C,17.8,-13.0,30.3,6.5,-27.6,.,.,.,.
COC(C/C=C\C(=O)COCc1ccccc1)OC,.,.,-2.7,.,.,.,.,.,.
CCOc1cc(CNCCCN2CCOCC2)ccc1OCC(=O)Nc1cccc2ccccc12,24.0,.,77.9*,50.2*,-18.0,-1.3,54.4*,54.0*,64.4*
CN=c1scc(-c2cccs2)n1/N=C/c1ccccc1O,-9.6,100.0*,95.3*,90.9*,-69.3*,77.9*,95.7*,12.6,94.7*
Cc1cc(Cl)n2ncc(-c3ccccc3)c2n1,10.0,-85.6,62.7*,86.7*,-7.3,5.1,7.5,.,68.1*
O=C(O)c1cccc(COc2ccc(CO)cc2Cl)c1,-8.6,100.1*,89.5*,100.0*,-0.2,.,88.2*,5.2,87.8*
CCN(CC)CCOc1ccc(/C(=C(/Cl)c2ccccc2)c2ccccc2)cc1,39.3,-0.9,68.7*,102.2*!,3.1,-4.8,31.9,76.0*,95.9*
CCOc1ccc(OCc2cccc(C(=O)O)c2)cc1,-1.6,102.4*,60.9*,100.0*,-18.5,.,93.8*,7.2,95.6*
O=C(C[C@H]1CC[C@@H](NS(=O)(=O)c2ccccc2)[C@H](CO)O1)NCCN1CCCCC1,.,3.2,.,.,.,.,.,.,.
C[C@H](CO)N1C[C@H](C)[C@H](CN(C)C(=O)CCCN(C)C)OCCCC[C@H](C)Oc2ccc(NC(=O)Nc3cccc4ccccc34)cc2C1=O,.,6.4,.,.,.,.,.,.,.

# Screening results from PubChem.
